Compound activity deposited in PubChem BioAssay by several laboratories.
Only some compounds are listed: those with a hit (about 0.78% of all), similar ones and a draw of the others.
BJeLR lethal: BJeLR cell viability loss. BJeLR (HRASV12) viability, CellTiter-Glo ATP luminescence, 48 h. inhibition, % (concentration not given with the values). 300,000 compounds, 0.17% hits. AID 1554; in the data active = inhibition above about 50%
SSB-PriA inh: inhibitors of Klebsiella pneumoniae PriA binding to SSB C-terminal tail. AlphaScreen SSBct-PriA binding, biotinylated peptide. inhibition, % at 33 µM. 430,000 compounds, 0.6% hits. AID 1272365; in the data active = inhibition mostly above about 37%, no sharp cut-off; inactive = mostly below about 20%;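 also: plate controls were negative control peptide for no effect and reference peptide for full effect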
SARS 3CLpro inh-1: SARS-CoV 3CLpro protease inhibition. P0C6X7. recombinant SARS-CoV 3CLpro, quenched FRET peptide cleavage. inhibition, % at 6 µM. 290,000 compounds, 0.14% hits. AID 1706; in the data active = inhibition above about 12%
SARS 3CLpro inh-2: SARS 3CLpro inhibition, confirmation assay; AID 1879; shares compounds with SARS 3CLpro inh-1; QFRET protease activity assay; 380 compounds, 36% hits; inhibition, % at 6 µM; in the data active = inhibition above about 13%
* hit, by the source's call; . = no result given.

SMILES	BJeLR lethal	SSB-PriA inh	SARS 3CLpro inh-1	SARS 3CLpro inh-2
CC1(C)Cc2ccccc2C(COc2ccccc2)=N1	-3	8	2	.
O=C(NCC1CCCO1)c1ccc(Cn2c(=S)[nH]c3ccc(Br)cc3c2=O)cc1 (stereo unspecified)	.	-5	.	.
O=C(Cc1c(F)cccc1Cl)NCCCn1ccnc1	-2	2	38*	-5
O=C(Cn1nnn(-c2ccc(NS(=O)(=O)c3cccnc3)cc2)c1=O)N1CCOCC1	.	-16	.	.
O=C(Cn1nnc2ccccc21)N/N=C\c1cccs1	-4	.	14*	16*
CSc1ccc(C(=O)Nc2nc(-c3ccccn3)cs2)cc1[N+](=O)[O-]	.	33	.	.
O=C(N/N=C/c1ccncc1)c1cc2ccccc2cc1O	-1	.	-2	.
COc1ccc(-c2ccc(N3CCCC(C(=O)Nc4ccc([N+](=O)[O-])cc4)C3)nn2)cc1 (stereo unspecified)	.	-2	.	.
Cc1cc(NC(=O)COC(=O)C(Nc2ccc(C(F)(F)F)cc2Cl)C(C)C)no1 (stereo unspecified)	-5	-21	14*	13*
CCOC(=O)c1c2c(n(Cc3ccccc3)c1C)C(=O)C(=O)c1ccccc1-2	.	23	.	.
CCOC(=O)c1oc2nc(CC(C)C)c3c(c2c1N)CCCC3	-4	-10	13*	3
CCOC(=O)N1CCN(C(=O)CN2C(=O)/C(=C\c3cccs3)SC2=S)CC1	.	-10	.	.
O=C(c1cc2ccccc2o1)N1CCC(CNS(=O)(=O)Cc2cc(F)cc(F)c2)CC1	.	-12	.	.
COC(=O)C1=C(C(=O)OC)SC2(S1)C(C(=O)OC)=C(C(=O)OC)Sc1c2ssc1=O	.	96*	.	.
CCCS(=O)(=O)N1CCCc2cc(NS(=O)(=O)Cc3ccc(F)cc3)ccc21	.	9	.	.
CN(C)c1cccc(C(=O)N2CCCC[C@H](c3ccc(F)cc3)C2)c1	.	57*	.	.
O=C(NCc1ccco1)C(c1ccco1)N(CCc1ccccc1)C(=O)Cn1nnc2ccccc21 (stereo unspecified)	-2	0	26*	28*
CC(C)(Oc1ccc(Cl)cc1)C(=O)NCC1(c2ccc(F)cc2)CC1	.	-26	.	.
CCOC(=O)C1C(=O)C=C(c2ccc(OC)cc2OC)CC1c1ccco1 (stereo unspecified)	.	-7	.	.
COc1cccc(C(=O)Nc2nnc(Cc3ccc(S(=O)(=O)C(C)C)cc3)o2)c1	.	-3	.	.
O=C1CCCN2N=C(SCC(=O)N3CCc4ccccc43)SC2=N1	.	-3	.	.
CCN(CC)C(=O)Cn1cc(/C=C2\C(=O)NC(=O)N(c3ccccc3F)C2=O)c2ccccc21	-1	-14	17*	23*
O=C(CCS(=O)(=O)c1ccccc1)N1CCN(c2ccc(F)cc2)CC1	-5	-3	13*	-1
CCOc1ccc(N(CC(=O)NCCSCc2ccco2)S(=O)(=O)c2ccc(F)cc2)cc1	-3	0	4	.
O=C(NCCCn1nc(-c2cccnc2)ccc1=O)c1ccc(F)c(F)c1	.	-2	.	.
SMILES	BJeLR lethal	SSB-PriA inh	SARS 3CLpro inh-1	SARS 3CLpro inh-2
Cc1ccc(Cn2c(=O)c3ncccc3n(CC(=O)Nc3ccc(OC(F)(F)F)cc3)c2=O)cc1	.	-5	.	.
OC(COc1cccc2ccccc12)CN1CCN(c2ccccc2)CC1 (stereo unspecified)	-4	-1	-3	.
Cc1ccccc1NC(=S)NN=C1CC(C)(C)Oc2ccc(O)cc21	.	47*	.	.
O=C(c1ccccc1F)N1CCC(CSCc2ccco2)CC1	.	12	.	.
Cc1cc(=O)[nH]c2nnc(Nc3ccccc3)n12	.	-14	.	.
CC(=O)N(c1ccc(C(F)(F)F)cc1)S(=O)(=O)c1ccc(N2C(=O)CCC2=O)cc1	11	-6	13*	1
COc1ccc(C)cc1NC(=O)CSc1nc2scc(C)c2c(=O)[nH]1	5	-4	13*	3
N#Cc1nc(COc2ccc(F)cc2)oc1N1CCCC1	3	25	2	.
O=C1C2C(c3ccccc3)C=CC(c3ccccc3)C2C(=O)N1c1cccnc1 (stereo unspecified)	-3	-7	20*	70*
O=C(Cc1csc(SCc2ccc(F)cc2)n1)NCc1ccncc1	.	9	.	.
C=CCOc1cccc(C2C(=C(O)c3ccc(F)cc3)C(=O)C(=O)N2CCN(C)C)c1 (stereo unspecified)	.	-9	.	.
COc1ccc(S(=O)(=O)NCC2CCN(Cc3cccs3)CC2)cc1Cl	.	-1	.	.
O=C(Cc1csc(Nc2ccccc2)n1)Nc1nc2ccccc2s1	.	2	.	.
COC(=O)N1CCC(CNC(=O)Cc2cccc3ccccc23)CC1	.	-5	.	.
COc1ccc(Nc2ccc(OC)cc2)cc1	-2	17	1	.
CCC1CCC(N2CCN(c3ccc([N+](=O)[O-])cc3)CC2)CC1 (stereo unspecified)	2	4	13*	0
COc1cccc(CNC(=O)CN(c2ccc(C(C)C)cc2)S(=O)(=O)c2c(C)noc2C)c1	-6	-10	15*	2
CCCOc1ccc(-c2nc(C#N)c(N3CCC(C(N)=O)CC3)o2)cc1	-5	-4	-3	.
Cc1cccc(CN2CCN(C(=O)CCl)CC2)c1	5	1	16*	47*
CNC(=O)c1ccc(S(=O)(=O)NCc2cccnc2)o1	.	-11	.	.
COc1ccccc1OCCNC(=O)c1cc(=O)[nH]c2ccccc12	0	3	62*	65*
Cc1ccc(CN(C(=O)Cn2nnc3ccccc32)C(C(=O)NCc2ccco2)c2cccs2)cc1 (stereo unspecified)	1	19	25*	19*
Cc1cc(NC(=O)C2=COCCO2)n(-c2nc3c(F)cccc3s2)n1	.	-9	.	.
COC(=O)c1sccc1S(=O)(=O)N1CC(n2ccnn2)C1	.	-2	.	.
COC(=O)c1ccc(OC(=O)CN2C(=O)c3ccccc3C2=O)cc1	-2	-13	15*	14*
SMILES	BJeLR lethal	SSB-PriA inh	SARS 3CLpro inh-1	SARS 3CLpro inh-2
CCOc1ccc(NC(=O)CSc2nc(NS(=O)(=O)c3ccc(C)cc3)cc(=O)[nH]2)cc1	-4	-2	13*	0
COc1ccccc1CNC(=O)C1CCN(c2ncnc3c2sc2ncccc23)CC1	.	-6	.	.
CCOc1ccc(N(CC(=O)NCCSCc2ccco2)S(=O)(=O)c2ccc(C)cc2)cc1	1	-13	12*	-1
Cc1cc(C)c2c(CN3CCCCC3)cc(=O)oc2c1	9	-5	0	.
COc1ccc(C=NNC(=O)Cn2nnc3ccccc32)cc1OC	.	-8	.	.
O=C(Nc1c(F)cccc1F)N(CCc1cccs1)C1CC1	.	-14	.	.
Cc1ccn(-c2ccc(Nc3ccc(NC(=O)c4c(F)cccc4F)cc3)nn2)n1	.	-11	.	.
CS(=O)(=O)N(CC(=O)Nc1cccc(F)c1)c1cccc([N+](=O)[O-])c1	2	-2	1	.
C=CCn1cc(/C=N/Nc2nc3ccccc3[nH]2)c2ccccc21	4	.	-2	.
